According to PubChem BioAssay (NCI):
About 79,000 compounds went through this panel and 15% of them were active in at least one assay; those are over-represented in the sample as a whole. Values without a mark were called inactive. The source made the active and inactive calls. No stated cut-off is given here; in the data, active means growth inhibition above about 70%; inactive means the rest.

What was measured:
[1] = NCI Yeast Anticancer Drug Screen. Data for the rad52 strain (AID 147);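 further: 0% = growth of vehicle-treated control cultures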; conditions: S. cerevisiae rad52 mutant growth inhibition, stronger effect = higher value
How it was run: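 Vehicle-treated cultures served as the reference for growth inhibition of compound-exposed yeast bearing a DNA repair mutation.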

[2] = NCI Yeast Anticancer Drug Screen. Data for the wt1 strain (AID 149);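 further: 0% = growth of vehicle-treated wt1 cultures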; conditions: S. cerevisiae wt1 strain (SPY 50644) growth inhibition, stronger effect = higher value
How it was run: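 Readout: yeast growth inhibition, normalised to vehicle controls, in the wt1 strain exposed to test compounds.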

[3] = NCI Yeast Anticancer Drug Screen. Data for the rad50EPP+ strain (AID 151);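 further: 0% = growth of vehicle-treated control cultures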; conditions: S. cerevisiae rad50 mutant strain, stronger effect = higher value
How it was run: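 In this screen, rad50EPP+ yeast were exposed to compounds. Growth inhibition was scored against vehicle-treated controls.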

[4] = NCI Yeast Anticancer Drug Screen. Data for the mgt1 strain (AID 153); conditions: S. cerevisiae mgt1 mutant growth inhibition, stronger effect = higher value
How it was run: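 mgt1 strain exposed; growth vs vehicle control recorded as inhibition.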

[5] = NCI Yeast Anticancer Drug Screen. Data for the rad50 strain (AID 155);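 further: 0% = growth of vehicle-only cultures of the same strain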; conditions: S. cerevisiae rad50 strain growth inhibition, stronger effect = higher value
How it was run: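 Compounds were tested on a yeast strain with an engineered DNA damage repair alteration; the reported value is growth inhibition normalised to vehicle treatment.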

[6] = NCI Yeast Anticancer Drug Screen. Data for the mec2-1 strain (AID 157); conditions: S. cerevisiae mec2-1 strain, stronger effect = higher value
How it was run: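 Vehicle-treated cultures served as reference for growth inhibition of compound-exposed mec2-1 yeast.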

[7] = NCI Yeast Anticancer Drug Screen. Data for the rad14 strain (AID 159);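 further: 0% = growth of vehicle-treated control cultures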; conditions: S. cerevisiae rad14 strain growth inhibition, stronger effect = higher value
How it was run: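 Compound-treated yeast with a defined DNA-repair lesion; growth inhibition normalised to vehicle-treated cultures.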

[8] = NCI Yeast Anticancer Drug Screen. Data for the sgs1 mgt1 strain (AID 161);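 further: 0% = growth of cultures given vehicle only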; conditions: S. cerevisiae sgs1 mgt1 strain, stronger effect = higher value
How it was run: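 Test agents were incubated with a DNA-repair-mutant yeast strain. Growth was then read and compared against vehicle-treated controls.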

[9] = NCI Yeast Anticancer Drug Screen. Data for the cln2 rad14 strain (AID 165);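 further: 0% = growth equal to vehicle treated cultures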; conditions: S. cerevisiae cln2 rad14 strain, stronger effect = higher value
How it was run: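 Each compound was tested on cln2 rad14 yeast. Inhibition of growth was calculated against vehicle-exposed controls.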

[10] = NCI Yeast Anticancer Drug Screen. Data for the bub3 strain (AID 167); conditions: S. cerevisiae bub3 mutant strain, stronger effect = higher value
How it was run: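 Growth of a checkpoint-deficient yeast mutant is measured after compound exposure. Values represent inhibition relative to vehicle.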

[11] = NCI Yeast Anticancer Drug Screen. Data for the wt2 strain (AID 169);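 further: 0% = growth of vehicle-treated yeast cultures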; conditions: S. cerevisiae wt2 strain growth inhibition, stronger effect = higher value
How it was run: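 Inhibition of yeast growth was determined after compound treatment, normalised to controls receiving only vehicle.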

[12] = NCI Yeast Anticancer Drug Screen. Data for the mlh1 strain (AID 171);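 further: 0% = growth of vehicle-treated control cultures of the same strain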; conditions: S. cerevisiae mlh1 strain growth inhibition, stronger effect = higher value
How it was run: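 Vehicle-normalised growth inhibition of a repair- or checkpoint-altered yeast strain following compound treatment.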

[13] = NCI Yeast Anticancer Drug Screen. Data for the sgs1 strain (AID 173);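 further: 0% = growth of vehicle-only control cultures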; conditions: S. cerevisiae sgs1 mutant, stronger effect = higher value
How it was run: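 Screen format: yeast with repair or checkpoint alterations, compound exposure, growth read relative to vehicle.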

[14] = NCI Yeast Anticancer Drug Screen. Data for the mlh1 rad18 strain (AID 175); conditions: S. cerevisiae mlh1 rad18 strain growth inhibition, stronger effect = higher value
How it was run: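 Vehicle-treated cultures served as the reference for growth inhibition in a yeast strain carrying DNA damage repair alterations exposed to each compound.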

[15] = NCI Yeast Anticancer Drug Screen. Data for the rad18 strain (AID 177); conditions: S. cerevisiae rad18 mutant growth inhibition, stronger effect = higher value
How it was run: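 Test articles were incubated with altered yeast defective in DNA damage repair. Results are given as inhibition of growth versus vehicle.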

[16] = at 5.0 µM (retest, dose inferred, filed as 0.5)
[17] = at 50.0 µM (retest, dose inferred, filed as 5.0)

**Q.** What does the source list for `Oc1ccc2nc3ccccc3nc2c1`?
**A.** growth inhibition ([1]; at 1.2 µM): -1%; growth inhibition ([1]; at 3.7 µM): 4%; growth inhibition ([1]; at 11.0 µM): 24%; growth inhibition ([1]; at 33.0 µM): 64%; growth inhibition ([1]; at 100.0 µM): 95% (active); growth inhibition ([2]; at 1.2 µM): 1%; growth inhibition ([2]; at 3.7 µM): 6%; growth inhibition ([2]; at 11.0 µM): 21%; growth inhibition ([2]; at 33.0 µM): 26%; growth inhibition ([2]; at 100.0 µM): 72% (active); growth inhibition ([3]; at 1.2 µM): -1%; growth inhibition ([3]; at 3.7 µM): -2%; growth inhibition ([3]; at 11.0 µM): 23%; growth inhibition ([3]; at 33.0 µM): 77% (active); growth inhibition ([3]; at 100.0 µM): 96% (active); growth inhibition ([4]; at 1.2 µM): -2%; growth inhibition ([4]; at 3.7 µM): -5%; growth inhibition ([4]; at 11.0 µM): 10%; growth inhibition ([4]; at 33.0 µM): 43%; growth inhibition ([4]; at 100.0 µM): 80% (active); growth inhibition ([5]; at 1.2 µM): 2%; growth inhibition ([5]; at 3.7 µM): 5%; growth inhibition [5, 16]: 9%; growth inhibition ([5]; at 11.0 µM): 23%; growth inhibition ([5]; at 33.0 µM): 68%; growth inhibition [5, 17]: 89% (active); growth inhibition ([5]; at 50.0 µM): 91.5% (active); growth inhibition ([5]; at 100.0 µM): 92% (active); growth inhibition ([6]; at 1.2 µM): 2%; growth inhibition ([6]; at 3.7 µM): 7%; growth inhibition [6, 16]: 13%; growth inhibition ([6]; at 11.0 µM): 24%; growth inhibition ([6]; at 33.0 µM): 52%; growth inhibition [6, 17]: 58%; growth inhibition ([6]; at 50.0 µM): 72.7% (active); growth inhibition ([6]; at 100.0 µM): 95% (active); growth inhibition ([7]; at 1.2 µM): 1%; growth inhibition ([7]; at 3.7 µM): 5%; growth inhibition ([7]; at 11.0 µM): 18%; growth inhibition ([7]; at 33.0 µM): 31%; growth inhibition ([7]; at 100.0 µM): 85% (active); growth inhibition [8, 16]: -3%; growth inhibition [8, 17]: 20%; growth inhibition ([8]; at 50.0 µM): 48.5%; growth inhibition [9, 16]: 19%; growth inhibition [9, 17]: 20%; growth inhibition ([9]; at 50.0 µM): 65.5%; growth inhibition ([10]; at 1.2 µM): 2%; growth inhibition ([10]; at 3.7 µM): 5%; growth inhibition [10, 16]: -8%; growth inhibition ([10]; at 11.0 µM): 29%; growth inhibition ([10]; at 33.0 µM): 46%; growth inhibition [10, 17]: 61%; growth inhibition ([10]; at 50.0 µM): 88% (active); growth inhibition ([10]; at 100.0 µM): 82% (active); growth inhibition ([11]; at 1.2 µM): -1%; growth inhibition ([11]; at 3.7 µM): 4%; growth inhibition ([11]; at 11.0 µM): 13%; growth inhibition ([11]; at 33.0 µM): 27%; growth inhibition ([11]; at 100.0 µM): 73% (active); growth inhibition ([12]; at 1.2 µM): -3%; growth inhibition ([12]; at 3.7 µM): -2%; growth inhibition ([12]; at 11.0 µM): 11%; growth inhibition ([12]; at 33.0 µM): 27%; growth inhibition ([12]; at 100.0 µM): 80% (active); growth inhibition ([13]; at 1.2 µM): -2%; growth inhibition ([13]; at 3.7 µM): 2%; growth inhibition ([13]; at 11.0 µM): 18%; growth inhibition ([13]; at 33.0 µM): 29%; growth inhibition ([13]; at 100.0 µM): 84% (active); growth inhibition [14, 16]: 35%; growth inhibition [14, 17]: 82% (active); growth inhibition ([14]; at 50.0 µM): 86.8% (active); growth inhibition ([15]; at 1.2 µM): -3%; growth inhibition ([15]; at 3.7 µM): 8%; growth inhibition ([15]; at 11.0 µM): 15%; growth inhibition ([15]; at 33.0 µM): 54%; growth inhibition ([15]; at 100.0 µM): 91% (active)
